Measurements: PubChem BioAssay AID1159580 (chemical genetic matrix, 2015)
Hit rate of the full screen: of about 5,500 compounds, about 2,000 (36%) were called active. Roughly 18% stayed inconclusive and do not appear here. Rule as the data show it: active = normalized growth mostly below about 0.91 (no sharp cut-off); inconclusive = no clear call, values can overlap the other calls; inactive = mostly above about 0.92. Some of the results follow.

Experiment: chemical genetic growth profiling, strain panel (AID 1159580);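 also: tested at 20 µM; growth read once vehicle control cultures reached saturation at 30 °C; 1 = growth at the plate median or of vehicle wells; lower values mean less growth of the strain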
Details: growth OD
[1] = S. cerevisiae deletion strains, locus YAL013W, strain DEP1, hits give low values
[2] = S. cerevisiae deletion strains, locus YBR229C, strain ROT2, hits give low values
[3] = S. cerevisiae deletion strains, locus YDL101C, strain DUN1, hits give low values
[4] = S. cerevisiae deletion strains, locus YDR150W, strain NUM1, hits give low values
[5] = S. cerevisiae deletion strains, locus YEL061C, strain CIN8, hits give low values
[6] = S. cerevisiae deletion strains, locus YGR078C, strain PAC10, hits give low values
[7] = S. cerevisiae deletion strains, locus YHR030C, strain SLT2, hits give low values
[8] = S. cerevisiae deletion strains, locus YJR043C, strain POL32, hits give low values
[9] = S. cerevisiae deletion strains, locus YJR075W, strain HOC1, hits give low values
[10] = S. cerevisiae deletion strains, locus YLR039C, strain RIC1, hits give low values
[11] = S. cerevisiae deletion strains, locus YLR262C, strain YPT6, hits give low values
[12] = S. cerevisiae deletion strains, locus YMR263W, strain SAP30, hits give low values
[13] = S. cerevisiae deletion strains, locus YNL153C, strain GIM3, hits give low values
[14] = S. cerevisiae deletion strains, locus YNL322C, strain KRE1, hits give low values
[15] = S. cerevisiae deletion strains, locus YOL006C, strain TOP1, hits give low values
[16] = S. cerevisiae deletion strains, locus YPL055C, strain LGE1, hits give low values
[17] = S. cerevisiae deletion strains, locus YPL241C, strain CIN2, hits give low values
[18] = S. cerevisiae strains, strain wild type, hits give low values

Measured: normalized growth

CSc1nc(N)nc(N2CCCCC2)n1
inactive: [1] 1 | [2] 1 | [3] 1 | [4] 0.982 | [5] 1 | [6] 1 | [7] 0.951 | S. cerevisiae deletion strains, locus YHR087W, strain rtc3, hits give low values 1 | [8] 1 | [9] 1 | [10] 1.01 | S. cerevisiae deletion strains, locus YLR058C, strain SHM2 (second series), hits give low values 1.02 | S. cerevisiae deletion strains, locus YLR085C, strain ARP6, hits give low values 0.936 | [11] 1.02 | S. cerevisiae deletion strains, locus YML094W, strain GIM5, hits give low values 0.944 | S. cerevisiae deletion strains, locus YMR219W, strain ESC1, hits give low values 1.01 | [12] 1.02 | [13] 0.99 | S. cerevisiae deletion strains, locus YNL298W, strain CLA4 (second series), hits give low values 1.02 | [14] 1 | S. cerevisiae deletion strains, locus YNR030W, strain Alg12, hits give low values 1.01 | [15] 0.812 | [16] 0.939 | [17] 0.935 | S. cerevisiae deletion strains, locus YPR135W, strain CTF4, hits give low values 0.946 | [18] 1.01

CNC(=O)[C@H]1O[C@@H](n2cnc3c(NCc4ccc(N)cc4)ncnc32)C(O)[C@H]1O (stereo not given in full)
inactive: [1] 0.978 | S. cerevisiae deletion strains, locus YAL040C, strain CLN3, hits give low values 0.991 | S. cerevisiae deletion strains, locus YER002W, strain NOP16, hits give low values 1.02 | [6] 0.986 | S. cerevisiae deletion strains, locus YNL175C, strain NOP13, hits give low values 1.02 | S. cerevisiae deletion strains, locus YNL197C, strain WHI3, hits give low values 1.01 | S. cerevisiae deletion strains, locus YNL224C, strain SQS1, hits give low values 1.02 | S. cerevisiae deletion strains, locus YOR083W, strain WHI5 (second series), hits give low values 0.995

NCC1OC(OC2C(CO)OC(OC3C(O)C(N)CC(N)C3OC3OC(CO)C(O)CC3N)C2O)C(N)C(O)C1OC1OC(CO)C(O)C(O)C1O (stereo not given)
inactive: [1] 0.997 | S. cerevisiae deletion strains, locus YBR021W, strain FUR4, hits give low values 1.17 | [2] 0.999 | S. cerevisiae deletion strains, locus YCL029C, strain bik1, hits give low values 0.977 | S. cerevisiae deletion strains, locus YDL035C, strain GPR1, hits give low values 0.996 | S. cerevisiae deletion strains, locus YDL074C, strain BRE1, hits give low values 0.993 | [3] 0.992 | S. cerevisiae deletion strains, locus YDL134C, strain PPH21, hits give low values 1.01 | S. cerevisiae deletion strains, locus YDL185W, strain tfp1, hits give low values 0.958 | S. cerevisiae deletion strains, locus YDL192W, strain arf1, hits give low values 0.984 | S. cerevisiae deletion strains, locus YDR101C, strain arx1, hits give low values 0.978 | [4] 0.991 | S. cerevisiae deletion strains, locus YDR162C, strain NBP2, hits give low values 0.992 | S. cerevisiae deletion strains, locus YDR318W, strain mcm21, hits give low values 0.997 | S. cerevisiae deletion strains, locus YDR388W, hits give low values 0.998 | S. cerevisiae deletion strains, locus YDR502C, strain sam2, hits give low values 0.988 | [5] 0.995 | S. cerevisiae deletion strains, locus YER110C, hits give low values 0.986 | S. cerevisiae deletion strains, locus YER155C, strain BEM2, hits give low values 0.995 | S. cerevisiae deletion strains, locus YER167W, strain BCK2, hits give low values 0.997 | S. cerevisiae deletion strains, locus YGL078C, strain dbp3, hits give low values 0.997 | S. cerevisiae deletion strains, locus YGL086W, strain mad1, hits give low values 1.01 | S. cerevisiae deletion strains, locus YGL248W, strain PDE1, hits give low values 0.996 | [6] 0.974 | S. cerevisiae deletion strains, locus YGR135W, strain pre9, hits give low values 0.993 | S. cerevisiae deletion strains, locus YGR229C, strain SMI1, hits give low values 0.991 | S. cerevisiae deletion strains, locus YGR252W, strain gcn5, hits give low values 1.18 | [7] 0.993 | S. cerevisiae deletion strains, locus YHR079C, strain IRE1 (second series), hits give low values 0.986 | S. cerevisiae deletion strains, locus YHR094C, strain hxt1, hits give low values 0.975 | S. cerevisiae deletion strains, locus YHR129C, strain ARP1, hits give low values 0.988 | S. cerevisiae deletion strains, locus YHR200W, strain rpn10, hits give low values 0.993 | S. cerevisiae deletion strains, locus YIL066C, strain RNR3, hits give low values 0.987 | S. cerevisiae deletion strains, locus YIL073C, strain SPO22, hits give low values 0.899 | S. cerevisiae deletion strains, locus YIL125W, strain kgd1, hits give low values 0.995 | S. cerevisiae deletion strains, locus YIR030C, strain dcg1, hits give low values 0.988 | S. cerevisiae deletion strains, locus YJL095W, strain BCK1, hits give low values 0.982 | S. cerevisiae deletion strains, locus YJL134W, strain LCB3, hits give low values 0.992 | S. cerevisiae deletion strains, locus YJL168C, strain set2, hits give low values 0.986 | S. cerevisiae deletion strains, locus YJL187C, strain SWE1 (second series), hits give low values 0.988 | [8] 0.992 | [9] 0.98 | S. cerevisiae deletion strains, locus YKL009W, strain mrt4, hits give low values 0.976 | S. cerevisiae deletion strains, locus YKL068W, hits give low values 0.978 | S. cerevisiae deletion strains, locus YKL085W, strain MDH1 (second series), hits give low values 0.983 | S. cerevisiae deletion strains, locus YKL085W, strain MDH1, hits give low values 0.983 | S. cerevisiae deletion strains, locus YKL190W, strain CNB1, hits give low values 0.995 | S. cerevisiae deletion strains, locus YKR001C, strain vps1, hits give low values 0.991 | [10] 0.944 | S. cerevisiae deletion strains, locus YLR058C, strain SHM2, hits give low values 0.999 | S. cerevisiae deletion strains, locus YLR102C, strain apc9, hits give low values 0.997 | [11] 0.916 | S. cerevisiae deletion strains, locus YLR268W, strain sec22, hits give low values 0.962 | S. cerevisiae deletion strains, locus YLR330W, strain CHS5, hits give low values 0.985 | S. cerevisiae deletion strains, locus YLR342W, strain FKS1 (second series), hits give low values 1.07 | S. cerevisiae deletion strains, locus YLR371W, strain rom2, hits give low values 0.986 | S. cerevisiae deletion strains, locus YLR418C, strain cdc73, hits give low values 1 | S. cerevisiae deletion strains, locus YML016C, strain PPZ1, hits give low values 1.01 | S. cerevisiae deletion strains, locus YML032C, strain rad52, hits give low values 0.981 | S. cerevisiae deletion strains, locus YML124C, strain tub3, hits give low values 1.01 | S. cerevisiae deletion strains, locus YMR078C, strain ctf18, hits give low values 0.993 | S. cerevisiae deletion strains, locus YMR223W, strain ubp8, hits give low values 1.03 | [12] 0.985 | S. cerevisiae deletion strains, locus YMR307W, strain GAS1, hits give low values 1.11 | S. cerevisiae deletion strains, locus YNL067W, strain RPL9B, hits give low values 0.976 | S. cerevisiae deletion strains, locus YNL128W, strain TEP1, hits give low values 0.994 | [13] 0.988 | S. cerevisiae deletion strains, locus YNL233W, strain BNI4, hits give low values 1 | S. cerevisiae deletion strains, locus YNL250W, strain rad50, hits give low values 1 | S. cerevisiae deletion strains, locus YNL271C, strain bni1, hits give low values 0.985 | S. cerevisiae deletion strains, locus YNL298W, strain CLA4, hits give low values 0.984 | S. cerevisiae deletion strains, locus YNL307C, strain MCK1, hits give low values 1 | [14] 0.995 | S. cerevisiae deletion strains, locus YNR052C, strain pop2, hits give low values 0.991 | [15] 0.948 | S. cerevisiae deletion strains, locus YOL012C, strain htz1 1.18 | S. cerevisiae deletion strains, locus YOL147C, strain pex11, hits give low values 0.998 | S. cerevisiae deletion strains, locus YOR061W, strain CKA2, hits give low values 0.997 | S. cerevisiae deletion strains, locus YOR069W, strain VPS5, hits give low values 1 | S. cerevisiae deletion strains, locus YOR136W, strain idh2, hits give low values 0.986 | S. cerevisiae deletion strains, locus YOR144C, strain elg1, hits give low values 0.985 | S. cerevisiae deletion strains, locus YOR184W, strain ser1, hits give low values 0.97 | S. cerevisiae deletion strains, locus YOR316C, strain cot1, hits give low values 0.965 | [16] 0.966 | [17] 0.997 | S. cerevisiae deletion strains, locus YPR119W, strain clb2, hits give low values 0.999 | S. cerevisiae deletion strains, locus YPR141C, strain kar3, hits give low values 0.985 | S. cerevisiae deletion strains, locus YPR163C, strain tif3, hits give low values 0.983 | S. cerevisiae deletion strains, locus YPR167C, strain met16, hits give low values 0.981 | S. cerevisiae deletion strains, strain wtn01, hits give low values 0.954 | [18] 1
